Test results published in PubChem BioAssay (NCI).
This is part of a sample that, as a whole, favours compounds with a hit. Of some 79,000 tested, about 15% had one in any assay. Active and inactive are the calls of the source. No stated cut-off is given here; in the data, active means growth inhibition above about 70%; inactive means the rest.

Columns and labels:
[1] = NCI Yeast Anticancer Drug Screen. Data for the rad52 strain (AID 147);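 further: 0% = growth of vehicle-treated control cultures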; conditions: S. cerevisiae rad52 mutant growth inhibition, active compounds read high
Method in brief: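 Screen used a yeast mutant impaired in DNA repair. After compound exposure, growth was measured. Values reflect inhibition compared with vehicle-treated cells.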

[2] = NCI Yeast Anticancer Drug Screen. Data for the wt1 strain (AID 149);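 further: 0% = growth of vehicle-treated wt1 cultures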; conditions: S. cerevisiae wt1 strain (SPY 50644) growth inhibition, active compounds read high
Method in brief: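 wt1 yeast, compound-treated; % growth inhibition vs vehicle control.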

[3] = NCI Yeast Anticancer Drug Screen. Data for the rad50EPP+ strain (AID 151);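 further: 0% = growth of vehicle-treated control cultures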; conditions: S. cerevisiae rad50 mutant strain, active compounds read high
Method in brief: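 Exposing the rad50EPP+ strain to each compound, growth was compared with vehicle-only cultures to give inhibition.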

[4] = NCI Yeast Anticancer Drug Screen. Data for the mgt1 strain (AID 153); conditions: S. cerevisiae mgt1 mutant growth inhibition, active compounds read high
Method in brief: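 Genetically defined yeast (mgt1) treated with compound; inhibition of growth expressed against vehicle-treated controls.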

[5] = NCI Yeast Anticancer Drug Screen. Data for the rad50 strain (AID 155);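 further: 0% = growth of vehicle-only cultures of the same strain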; conditions: S. cerevisiae rad50 strain growth inhibition, active compounds read high
Method in brief: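 Genetically altered yeast (DNA repair pathway); compound treatment; growth inhibition vs vehicle ctrl.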

[6] = NCI Yeast Anticancer Drug Screen. Data for the mec2-1 strain (AID 157); conditions: S. cerevisiae mec2-1 strain, active compounds read high
Method in brief: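 Readout is yeast growth inhibition, normalised to vehicle-treated controls, in the mec2-1 strain exposed to compound.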

[7] = NCI Yeast Anticancer Drug Screen. Data for the rad14 strain (AID 159);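 further: 0% = growth of vehicle-treated control cultures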; conditions: S. cerevisiae rad14 strain growth inhibition, active compounds read high
Method in brief: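 Test compounds were applied to a repair-deficient yeast strain. Its growth was then compared with that of cultures given vehicle alone, and inhibition was expressed relative to those controls.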

[8] = NCI Yeast Anticancer Drug Screen. Data for the sgs1 mgt1 strain (AID 161);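 further: 0% = growth of cultures given vehicle only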; conditions: S. cerevisiae sgs1 mgt1 strain, active compounds read high
Method in brief: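 Compounds are added to genetically altered yeast, and growth is compared with cultures given vehicle alone to give percent inhibition.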

[9] = NCI Yeast Anticancer Drug Screen. Data for the CLN2oe strain (AID 163);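 further: 0% = growth of vehicle-only control cultures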; conditions: S. cerevisiae CLN2oe strain, active compounds read high
Method in brief: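 Values reflect how much compound exposure reduced yeast growth, referenced to vehicle-exposed cells. Assay organism is a strain with a defined genetic change affecting cell-cycle control.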

[10] = NCI Yeast Anticancer Drug Screen. Data for the cln2 rad14 strain (AID 165);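 further: 0% = growth equal to vehicle treated cultures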; conditions: S. cerevisiae cln2 rad14 strain, active compounds read high
Method in brief: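 Relative to vehicle controls, growth inhibition of compound-treated cln2 rad14 yeast was recorded.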

[11] = NCI Yeast Anticancer Drug Screen. Data for the bub3 strain (AID 167); conditions: S. cerevisiae bub3 mutant strain, active compounds read high
Method in brief: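 Yeast carrying a defined mutation is treated with each compound, and growth is compared with that of vehicle-exposed cells to give inhibition.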

[12] = NCI Yeast Anticancer Drug Screen. Data for the wt2 strain (AID 169);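 further: 0% = growth of vehicle-treated yeast cultures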; conditions: S. cerevisiae wt2 strain growth inhibition, active compounds read high
Method in brief: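 Values express reduction in yeast growth under compound treatment, referenced to vehicle-treated cells.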

[13] = NCI Yeast Anticancer Drug Screen. Data for the mlh1 strain (AID 171);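 further: 0% = growth of vehicle-treated control cultures of the same strain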; conditions: S. cerevisiae mlh1 strain growth inhibition, active compounds read high
Method in brief: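 Steps: expose the defined-mutant yeast strain to compound; expose a parallel culture to vehicle; measure growth; express compound effect as inhibition relative to the vehicle culture.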

[14] = NCI Yeast Anticancer Drug Screen. Data for the sgs1 strain (AID 173);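 further: 0% = growth of vehicle-only control cultures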; conditions: S. cerevisiae sgs1 mutant, active compounds read high
Method in brief: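 Treat defined-mutant yeast with compound; measure growth; calculate inhibition relative to vehicle-treated cells.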

[15] = NCI Yeast Anticancer Drug Screen. Data for the mlh1 rad18 strain (AID 175); conditions: S. cerevisiae mlh1 rad18 strain growth inhibition, active compounds read high
Method in brief: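 Test agents were incubated with a yeast strain of defined genotype (DNA damage repair defect). Inhibition of growth was derived by comparison with vehicle-exposed cultures.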

[16] = NCI Yeast Anticancer Drug Screen. Data for the rad18 strain (AID 177); conditions: S. cerevisiae rad18 mutant growth inhibition, active compounds read high
Method in brief: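 A genetically defined yeast mutant impaired in DNA damage repair was treated with test compounds, then its growth was measured against cultures receiving vehicle alone.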

[17] = at 5.0 µM (retest, dose inferred, filed as 0.5)
[18] = at 50.0 µM (retest, dose inferred, filed as 5.0)

Measured: growth inhibition

CC(=O)Nc1ccc2c(c1)C(=Nc1ccc(C(=O)O)cc1)c1ccccc1-2
active: [1]; at 100.0 µM 96% | [3]; at 100.0 µM 92% | [4]; at 100.0 µM 91% | [5]; at 50.0 µM 91% | [5]; at 100.0 µM 95% | [6]; at 100.0 µM 78% | [7]; at 100.0 µM 97% | [8]; at 50.0 µM 74% | [11]; at 50.0 µM 91.6% | [12]; at 100.0 µM 93% | [13]; at 100.0 µM 90% | [14]; at 100.0 µM 95% | [15]; [18] 73% | [15]; at 50.0 µM 91.1% | [16]; at 33.0 µM 85% | [16]; at 100.0 µM 96%
inactive: [1]; at 1.2 µM -4% | [1]; at 3.7 µM -2% | [1]; at 11.0 µM 4% | [1]; at 33.0 µM 47% | [2]; at 1.2 µM 1% | [2]; at 3.7 µM 6% | [2]; at 11.0 µM 5% | [2]; at 33.0 µM 13% | [2]; at 100.0 µM 51% | [3]; at 1.2 µM 0% | [3]; at 3.7 µM 7% | [3]; at 11.0 µM 28% | [3]; at 33.0 µM 67% | [4]; at 1.2 µM -2% | [4]; at 3.7 µM -5% | [4]; at 11.0 µM -5% | [4]; at 33.0 µM 3% | [5]; at 1.2 µM -1% | [5]; at 3.7 µM 0% | [5]; [17] 6% | [5]; at 11.0 µM 9% | [5]; at 33.0 µM 47% | [5]; [18] 52% | [6]; at 1.2 µM 1% | [6]; at 3.7 µM 4% | [6]; [17] -3% | [6]; at 11.0 µM 9% | [6]; at 33.0 µM 22% | [6]; [18] 57% | [6]; at 50.0 µM 65.8% | [7]; at 1.2 µM -2% | [7]; at 3.7 µM 1% | [7]; at 11.0 µM 5% | [7]; at 33.0 µM 30% | [8]; [17] -15% | [8]; [18] 6% | [9]; at 1.2 µM 1% | [9]; at 3.7 µM -11% | [9]; at 11.0 µM 3% | [9]; at 33.0 µM 14% | [9]; at 100.0 µM 47% | [10]; [17] -8% | [10]; [18] 8% | [10]; at 50.0 µM 43.9% | [11]; at 1.2 µM -2% | [11]; at 3.7 µM -5% | [11]; [17] -7% | [11]; at 11.0 µM 0% | [11]; at 33.0 µM 11% | [11]; [18] 23% | [11]; at 100.0 µM 50% | [12]; at 1.2 µM -2% | [12]; at 3.7 µM -2% | [12]; at 11.0 µM -2% | [12]; at 33.0 µM 9% | [13]; at 1.2 µM -3% | [13]; at 3.7 µM 1% | [13]; at 11.0 µM 2% | [13]; at 33.0 µM 15% | [14]; at 1.2 µM -1% | [14]; at 3.7 µM 2% | [14]; at 11.0 µM 9% | [14]; at 33.0 µM 25% | [15]; [17] -7% | [16]; at 1.2 µM 5% | [16]; at 3.7 µM 15% | [16]; at 11.0 µM 47%
